Test results as given in the supplement of paper PMC12632987.
In all, about 4,500 sequences were measured (“median log2 fold change of GCK-ALFA target abundance (FLAG IP / Myc IP barcode read proportion)”: median about 0.078, lowest 2% from about -0.6 on). This is one part of a sample in which the lowest values are shown more often than they occur.

B1: GBRAP_53_6397 (protein)
chain: SAATIAALLAELRALIAEVDADPTLDPEEVAARAGELLRAAVAAGAPAAELTALARELAAAVAARGLGVEVGTRLAATAAAAGAEEVAAVFTEAAVEDLE
B2: GBRAP_26_5497 (protein)
chain: FLEEILEELRREIKEILKDESPELQAAVIATAEDLLLEADEEIEENAEDEEKIKEAIEKAVEEMRKELERFGLSEEKIEKIVEALRRALEKVAERIKEEA
B3: GBRAP_52_5995 (protein)
chain: SAARIEAVAREIVALVLAGDREGARALIRKAFRELSDEEIVEMVRLATRLLMEDPRATDEDIRTFIDLVLDTAEEEGLDEETIADIIGAIATAIKEAELK
B4: GBRAP_125_3094 (protein)
chain: EEEALLAALRRLALALGFSEEEAEELAELAARSSLRQTLYALFAAEGYEELADLVEKLTEEQAREALLRLAAWLDAHPDASREEVVARAREIAEELLAAA
B5: GBRAP_160_4419 (protein)
chain: DELIEEVDELLDETEELVVELVEEGKREEAIAALRVGAGEILLLLDEDESVSEETEEKVDKILDETIKKFEENKDASPEEVRELLDKAREEILAVLKEGS
B6: GBRAP_137_3646 (protein)
chain: PNVTITKETIDDLVEINIEFDDPEKAEEAAELIRDVAHEHGALAVSIEINEDGTLEATIWVPKDKAQALIDALVTRLRTELGANVTVIDKDTGETTVVKA
B7: GBRAP_137_3669 (protein)
chain: MIEAEIELENGLAFARITVEGSKEELERAAEIAEDIAGEIPNLAVSVELSEDGTLVIDVFGTKEDVLKFLKELAKRLNKTVKVKTKNLETGEEKEEVIEP
B8: GBRAP_125_3104 (protein)
chain: SEEELLEDLKALALALGFSEEDAEEAARLAAEFSLKNTLIAILLAEGEEELAELVEKLTEEQAKEVLKKLAEYLKKHPNATKEEVIEKFKELVEEALAKS
B9: GBRAP_125_3103 (protein)
chain: EEEELLEALKALALALGFSEEDAEEAAELARRFSLKNTLIAILLAEGEEELAELVEKLTEEQAKEVLKKLAEWLKENPNASKEEVIKKLKELVEEALKKA
B10: GBRAP_125_3101 (protein)
chain: MEEELLEALKRFALALGFSEEDAEEAAELAKKFSLKQTLIALLLAEGEEELAELVEKLTEEEAKEVLLKLDEYLKKNPNASKEEVLKKFKELVEEALKAS
B11: GBRAP_125_3102 (protein)
chain: EEEELLEALRRLALALGFSEEEAEEAARLAREFSLRQTLIALLLAEGEEELAELVEKLTEEQAKEVLRRLAEYLEAHPDATREEVVAKLRELVEEALAAA

Target: GABARAP, O95166
Sequence (O95166 whole entry, the tested form may be a part): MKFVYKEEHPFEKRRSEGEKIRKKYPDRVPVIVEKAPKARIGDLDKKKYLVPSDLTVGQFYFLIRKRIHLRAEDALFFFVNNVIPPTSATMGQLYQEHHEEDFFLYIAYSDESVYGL
Test: median log2 fold change of GCK-ALFA target abundance (FLAG IP / Myc IP barcode read proportion) (log2 ratio); each designed protein is fused to an ALFA-tag nanobody in HEK293 cells to bring the named protein to FLAG-tagged glucokinase (GCK); Myc marks an untargeted standard; higher = target protein stabilised (more abundant)
Conditions: target protein: 3xFLAG-MCP-GCK-ALFA reporter; HEK293 landing pad (RPLP)
Outline: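 An ALFA-nanobody-fused binder library was recombined into HEK293 landing-pad cells and induced with 2 μg mL^−1 doxycycline. Cells were transfected with a plasmid expressing a FLAG-tagged target and a Myc-tagged standard. After 48 h, lysates underwent anti-FLAG and anti-Myc immunoprecipitation, and circular RNA barcodes were reverse transcribed, amplified and sequenced. Target abundance is the per-binder median log2 ratio of FLAG to Myc barcode read proportions. Barcodes needed ≥10^−7 proportion in both replicates, binders ≥3 barcodes per replicate, and a 10^−6 pseudocount was added; the two replicates were pooled.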

| Binder | median log2 fold change |
| --- | --- |
| B1 | 0.226 |
| B2 | 0.312 |
| B3 | -0.964 |
| B4 | 0.075 |
| B5 | -0.0618 |
| B6 | -0.0128 |
| B7 | 0.0022 |
| B8 | -0.801 |
| B9 | -1.16 |
| B10 | -0.382 |
| B11 | -0.364 |
